Values joined by “and” are separate entries in the source; they are usually repeats but may differ in a detail not shown here. Identical values can stand only once. The whole screen tested about 5,500 compounds, of which about 2,000 (36%) were called active. Another 18% or so got no clear call; they are omitted. Rule as the data show it: active = normalized growth mostly below about 0.91 (no sharp cut-off); inconclusive = no clear call, values can overlap the other calls; inactive = mostly above about 0.92. The list shows a part of the results.
Assay: chemical genetic growth profiling, strain panel (AID 1159580);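 also: tested at 20 µM; growth read once vehicle control cultures reached saturation at 30 °C; 1 = growth at the plate median or of vehicle wells; lower values mean less growth of the strain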
Conditions: growth OD

Measured: normalized growth

NCCc1ccc(O)c(O)c1
inactive: S. cerevisiae deletion strains, locus YJL187C, strain SWE1 (second series), stronger effect = lower value 0.965 | S. cerevisiae deletion strains, locus YJR043C, strain POL32, stronger effect = lower value 1.03 | S. cerevisiae deletion strains, locus YJR066W, strain TOR1, stronger effect = lower value 0.958 and 0.96 | S. cerevisiae deletion strains, locus YJR075W, strain HOC1, stronger effect = lower value 0.98 and 0.981 | S. cerevisiae deletion strains, locus YKL009W, strain mrt4, stronger effect = lower value 0.964 | S. cerevisiae deletion strains, locus YKL068W, stronger effect = lower value 0.981 | S. cerevisiae deletion strains, locus YKL085W, strain MDH1 (second series), stronger effect = lower value 0.994 | S. cerevisiae deletion strains, locus YKL085W, strain MDH1, stronger effect = lower value 0.994 | S. cerevisiae deletion strains, locus YKL160W, strain elf1, stronger effect = lower value 1 | S. cerevisiae deletion strains, locus YKR001C, strain vps1, stronger effect = lower value 0.995 | S. cerevisiae deletion strains, locus YKR026C, strain gcn3, stronger effect = lower value 1 | S. cerevisiae deletion strains, locus YKR091W, strain srl3, stronger effect = lower value 1.01 | S. cerevisiae deletion strains, locus YLL001W, strain dnm1, stronger effect = lower value 0.983 | S. cerevisiae deletion strains, locus YLL026W, stronger effect = lower value 1 | S. cerevisiae deletion strains, locus YLL041C, strain sdh2, stronger effect = lower value 0.991 | S. cerevisiae deletion strains, locus YLR027C, strain aat2, stronger effect = lower value 1.01 | S. cerevisiae deletion strains, locus YLR039C, strain RIC1, stronger effect = lower value 0.99 | S. cerevisiae deletion strains, locus YLR058C, strain SHM2, stronger effect = lower value 0.985 | S. cerevisiae deletion strains, locus YLR102C, strain apc9, stronger effect = lower value 0.992 | S. cerevisiae deletion strains, locus YLR113W, strain HOG1, stronger effect = lower value 1.07 and 1.04 | S. cerevisiae deletion strains, locus YLR221C, strain rsa3, stronger effect = lower value 0.982 | S. cerevisiae deletion strains, locus YLR258W, strain gsy2, stronger effect = lower value 1 | S. cerevisiae deletion strains, locus YLR262C, strain YPT6 (second series), stronger effect = lower value 0.998 | S. cerevisiae deletion strains, locus YLR262C, strain YPT6, stronger effect = lower value 0.969 | S. cerevisiae deletion strains, locus YLR268W, strain sec22, stronger effect = lower value 1.01 | S. cerevisiae deletion strains, locus YLR320W, strain mms22, stronger effect = lower value 1 | S. cerevisiae deletion strains, locus YLR330W, strain CHS5, stronger effect = lower value 0.998 | S. cerevisiae deletion strains, locus YLR342W, strain FKS1 (second series), stronger effect = lower value 0.981 | S. cerevisiae deletion strains, locus YLR342W, strain FKS1, stronger effect = lower value 0.999 | S. cerevisiae deletion strains, locus YLR357W, strain rsc2, stronger effect = lower value 0.985 | S. cerevisiae deletion strains, locus YLR370C, strain arc18, stronger effect = lower value 1.01 | S. cerevisiae deletion strains, locus YLR371W, strain rom2, stronger effect = lower value 0.992 | S. cerevisiae deletion strains, locus YLR384C, strain iki3, stronger effect = lower value 0.99 | S. cerevisiae deletion strains, locus YLR418C, strain cdc73, stronger effect = lower value 0.999 | S. cerevisiae deletion strains, locus YML016C, strain PPZ1, stronger effect = lower value 0.991 | S. cerevisiae deletion strains, locus YML032C, strain rad52, stronger effect = lower value 1.01 | S. cerevisiae deletion strains, locus YML120C, strain ndi1, stronger effect = lower value 1.01 | S. cerevisiae deletion strains, locus YML124C, strain tub3, stronger effect = lower value 1 | S. cerevisiae deletion strains, locus YMR058W, strain fet3, stronger effect = lower value 1.02 | S. cerevisiae deletion strains, locus YMR078C, strain ctf18, stronger effect = lower value 0.991 | S. cerevisiae deletion strains, locus YMR125W, strain sto1, stronger effect = lower value 1.01 | S. cerevisiae deletion strains, locus YMR129W, stronger effect = lower value 1.01 | S. cerevisiae deletion strains, locus YMR205C, strain PFK2, stronger effect = lower value 1.03 | S. cerevisiae deletion strains, locus YMR223W, strain ubp8, stronger effect = lower value 0.972 | S. cerevisiae deletion strains, locus YMR231W, strain pep5, stronger effect = lower value 1.01 | S. cerevisiae deletion strains, locus YMR307W, strain GAS1, stronger effect = lower value 1.03 | S. cerevisiae deletion strains, locus YNL067W, strain RPL9B, stronger effect = lower value 0.968 | S. cerevisiae deletion strains, locus YNL071W, strain lat1, stronger effect = lower value 1 | S. cerevisiae deletion strains, locus YNL153C, strain GIM3, stronger effect = lower value 0.973 and 0.99 | S. cerevisiae deletion strains, locus YNL175C, strain NOP13, stronger effect = lower value 1 | S. cerevisiae deletion strains, locus YNL183C, strain NPR1, stronger effect = lower value 1 and 0.946 | S. cerevisiae deletion strains, locus YNL197C, strain WHI3, stronger effect = lower value 0.993 | S. cerevisiae deletion strains, locus YNL209W, strain ssb2, stronger effect = lower value 1 | S. cerevisiae deletion strains, locus YNL224C, strain SQS1, stronger effect = lower value 1 | S. cerevisiae deletion strains, locus YNL233W, strain BNI4, stronger effect = lower value 0.984 | S. cerevisiae deletion strains, locus YNL248C, strain rpa49, stronger effect = lower value 0.985 | S. cerevisiae deletion strains, locus YNL250W, strain rad50, stronger effect = lower value 1 | S. cerevisiae deletion strains, locus YNL271C, strain bni1, stronger effect = lower value 0.991 | S. cerevisiae deletion strains, locus YNL298W, strain CLA4, stronger effect = lower value 1 | S. cerevisiae deletion strains, locus YNL307C, strain MCK1, stronger effect = lower value 1 | S. cerevisiae deletion strains, locus YNL322C, strain KRE1 (second series), stronger effect = lower value 0.99 | S. cerevisiae deletion strains, locus YNR049C, strain mso1, stronger effect = lower value 1.01 | S. cerevisiae deletion strains, locus YNR052C, strain pop2, stronger effect = lower value 1.01 | S. cerevisiae deletion strains, locus YOL012C, strain htz1 0.769 | S. cerevisiae deletion strains, locus YOL147C, strain pex11, stronger effect = lower value 0.998 | S. cerevisiae deletion strains, locus YOR001W, strain rrp6, stronger effect = lower value 0.997 | S. cerevisiae deletion strains, locus YOR061W, strain CKA2, stronger effect = lower value 0.993 | S. cerevisiae deletion strains, locus YOR069W, strain VPS5, stronger effect = lower value 0.998 | S. cerevisiae deletion strains, locus YOR080W, strain dia2, stronger effect = lower value 1.01 | S. cerevisiae deletion strains, locus YOR083W, strain WHI5 (second series), stronger effect = lower value 0.984 | S. cerevisiae deletion strains, locus YOR083W, strain WHI5, stronger effect = lower value 1.01 | S. cerevisiae deletion strains, locus YOR106W, strain vam3, stronger effect = lower value 0.981 | S. cerevisiae deletion strains, locus YOR136W, strain idh2, stronger effect = lower value 0.999 | S. cerevisiae deletion strains, locus YOR144C, strain elg1, stronger effect = lower value 0.997 | S. cerevisiae deletion strains, locus YOR184W, strain ser1, stronger effect = lower value 0.995 | S. cerevisiae deletion strains, locus YOR231W, strain MKK1, stronger effect = lower value 1.07 and 1.04 | S. cerevisiae deletion strains, locus YOR265W, strain rbl2, stronger effect = lower value 1.01 | S. cerevisiae deletion strains, locus YOR270C, strain vph1, stronger effect = lower value 1.06 | S. cerevisiae deletion strains, locus YOR290C, strain snf2, stronger effect = lower value 1.01 | S. cerevisiae deletion strains, locus YOR316C, strain cot1, stronger effect = lower value 0.993 | S. cerevisiae deletion strains, locus YPL051W, strain arl3, stronger effect = lower value 0.974 | S. cerevisiae deletion strains, locus YPL055C, strain LGE1, stronger effect = lower value 0.974 | S. cerevisiae deletion strains, locus YPL078C, strain atp4, stronger effect = lower value 1.02 | S. cerevisiae deletion strains, locus YPL106C, strain sse1, stronger effect = lower value 0.968 | S. cerevisiae deletion strains, locus YPL240C, strain hsp82, stronger effect = lower value 1.01 | S. cerevisiae deletion strains, locus YPL256C, strain CLN2, stronger effect = lower value 1.03 and 1.04 | S. cerevisiae deletion strains, locus YPR119W, strain clb2, stronger effect = lower value 0.995 | S. cerevisiae deletion strains, locus YPR141C, strain kar3, stronger effect = lower value 0.969 | S. cerevisiae deletion strains, locus YPR163C, strain tif3, stronger effect = lower value 0.997 | S. cerevisiae deletion strains, locus YPR167C, strain met16, stronger effect = lower value 0.999 | S. cerevisiae deletion strains, strain wtn01, stronger effect = lower value 0.994 | S. cerevisiae strains, strain wild type, stronger effect = lower value 0.993

Source: PubChem BioAssay AID1159580 (chemical genetic matrix, 2015)
